For twelve molecules, growth results are on record in PubChem BioAssay (NCI).

What all share (test): NCI-60 one-dose screen, 48 h (100 = growth as untreated, 0 = no growth, -100 = all killed)
Holding throughout (conditions): 10 µM

Experiment [1] has as its system DU-145 prostate.
The subject of experiment [2] is K-562 leukemia.
For experiment [3], the system named is MALME-3M melanoma.
Experiment [4] relates to MDA-MB-231 breast.
Experiment [5] relates to RXF 393 renal.
In experiment [6] the test system is SF-268 CNS.
Experiment [7] has as its system SF-295 CNS.
In experiment [8] the test system is SF-539 CNS.
Experiment [9] deals with UACC-257 melanoma.
The subject of experiment [10] is M14 melanoma.

Structures are written as SMILES. Several values for one entry are separate records, joined by “and”; a condition that tells them apart may be missing. Equal values may be shown once. This is part of a sample that, as a whole, favours compounds with a hit. Of some 83,000 tested, about 20% had one in any assay.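 The test compound was applied at a single concentration to cells in 96-well plates for 48 hours, and percent growth was recorded.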 Activity calls are given as the source filed them. How the source made its calls: active means growth percent below 10; inactive means the rest.

As for `C/C(=C\c1ccc(Cl)c(Cl)c1)[N+](=O)[O-]`, the growth was 8.46% (active) and 104% (inactive) in experiment [1]; 0.843% (active) and 78.6% (inactive) in [2]; -55.4% (active) and 105% (inactive) in experiment [3]; -26.3% (active) and 101% (inactive) in [4]; -91.7% (active) and 100% (inactive) in experiment [5]; -19.1% (active) and 102% (inactive) in experiment [6]. The growth in experiment [7] was 94.5% (inactive); in experiment [8] it was 96.3% (inactive) and 100% (inactive); in [9], -88.8% (active); in [10], -86.8% (active) and 95% (inactive).

For the molecule `NNc1ccccc1`, the growth in experiment [1] is 98.4% (inactive); in [2], 19.5% (inactive); in [3], 118% (inactive); in experiment [4], 89.8% (inactive); in experiment [5] it was 123% (inactive); in experiment [6] it was 82.6% (inactive). The growth in experiment [7] was 80.5% (inactive); in [8] it was 99.3% (inactive); in experiment [9], 107% (inactive); in experiment [10], 46.6% (inactive).

For `O=[N+]([O-])c1ccc(Br)c([N+](=O)[O-])c1`, the growth is 93.4% (inactive) in experiment [1]; 34.6% (inactive) in [2]; 68.6% (inactive) in experiment [3]; 88.9% (inactive) in [4]; 102% (inactive) in experiment [5]; 96.8% (inactive) in experiment [6]. The growth was 108% (inactive) in experiment [7], 98.7% (inactive) in [8], 74.3% (inactive) in [9] and 79.9% (inactive) in experiment [10].

For the molecule `COc1cc(/C=C\[N+](=O)[O-])ccc1O`, the growth is 27.4% (inactive) and 61.2% (inactive) in [1]; 26.5% (inactive) and 48.1% (inactive) in experiment [2]; 50.4% (inactive) and 96.4% (inactive) in [3]; 91.6% (inactive) and 83.6% (inactive) in experiment [4]; 23.2% (inactive) and 56% (inactive) in experiment [5]; 75.5% (inactive) and 87.6% (inactive) in experiment [6]. Further, the growth in experiment [7] was 110% (inactive) and 104% (inactive); in [8], 70.5% (inactive) and 83.2% (inactive); in experiment [9], 61.2% (inactive) and 90.5% (inactive); in experiment [10], 71.3% (inactive) and 52.1% (inactive).

On to `O=[N+]([O-])/C=C/c1ccc([N+](=O)[O-])cc1`, for which the growth in experiment [1] is -47.5% (active) and 72.1% (inactive); in experiment [2], 5.65% (active) and 18.5% (inactive); in experiment [3], 66.7% (inactive) and 54.6% (inactive); in experiment [4], 66.5% (inactive) and 84.5% (inactive); in experiment [5], 101% (inactive); in experiment [6], 25.4% (inactive) and 103% (inactive). For the same molecule, the growth is 76.2% (inactive) and 104% (inactive) in [7]; -27.5% (active) and 75.7% (inactive) in [8]; -4.16% (active) and 96.5% (inactive) in experiment [9]; -29.1% (active) and 66.1% (inactive) in [10].

Turning to `O=C1C=Cc2ccccc2C1=O`, the growth in experiment [1] is 45.9% (inactive); in [2], 38.6% (inactive); in [3], 52.7% (inactive); in experiment [4], 67.1% (inactive); in experiment [5], 46.5% (inactive); in [6] it was 87.8% (inactive). Also, the growth in experiment [7] was 94% (inactive); in experiment [8] it was 76.7% (inactive); in experiment [9], 75.9% (inactive); in [10], 39.4% (inactive).

Turning to `Oc1ccccc1-c1ccccc1`, the growth was 103% (inactive) and 113% (inactive) in [1]; 93.2% (inactive) and 97.2% (inactive) in experiment [2]; 99.1% (inactive) and 106% (inactive) in experiment [3]; 95% (inactive) in [4]; 99% (inactive) and 106% (inactive) in experiment [5]; 98% (inactive) and 104% (inactive) in experiment [6]. In addition, the growth in experiment [7] is 105% (inactive) and 112% (inactive); in [8] it was 103% (inactive); in experiment [9] it was 97.6% (inactive) and 97.1% (inactive); in [10], 113% (inactive).

`CC(C)C1(NC(=O)C2CC3c4cccc5[nH]cc(c45)CC3N(C)C2)OC2(O)C3CCCN3C(=O)C(Cc3ccccc3)N2C1=O` (stereo not given): the growth in experiment [1] was 104% (inactive); in experiment [2], 69.8% (inactive); in experiment [3] it was 98.8% (inactive); in experiment [4] it was 86.9% (inactive); in experiment [5], 96.6% (inactive); in experiment [6], 93.1% (inactive). Moreover, the growth in experiment [7] is 106% (inactive); in experiment [8] it was 98.8% (inactive); in experiment [9] it was 93.7% (inactive); in experiment [10], 103% (inactive).

Take `O=[N+]([O-])c1ccc(N(CCO)CCO)c2c1no[n+]2[O-]`: the growth in experiment [1] is -44.5% (active); in experiment [2] it was -55.9% (active); in experiment [3] it was -38.2% (active); in [4], -12% (active); in experiment [5], -21.4% (active); in experiment [6], -17.6% (active). For the same molecule, the growth in [7] was -23.2% (active); in experiment [8], -59.8% (active); in [9] it was 12.1% (inactive); in [10], -32.4% (active).

Turning to `O=C1C(=O)c2ccccc2-c2ccccc21`, the growth in experiment [1] is -100% (active); in experiment [2] it was -37.4% (active); in [3], -93.6% (active); in experiment [4] it was -39% (active); in experiment [5], -93.2% (active); in experiment [6] it was -88.7% (active). Also, the growth in experiment [7] is -97.4% (active); in experiment [8] it was -92.7% (active); in [9], -95.6% (active); in experiment [10], -83.8% (active).

In the case of `C#CC1(O)CCC(C(C)(C)C)CC1` (stereo not given), the growth in [1] was 114% (inactive); in [2] it was 121% (inactive); in [3] it was 115% (inactive); in experiment [4] it was 119% (inactive); in [5] it was 115% (inactive); in experiment [6], 103% (inactive). For the same molecule, the growth in experiment [7] is 97.7% (inactive); in experiment [8], 102% (inactive); in experiment [9], 97% (inactive); in experiment [10], 108% (inactive).

Consider `NC(Cc1ccccc1)c1ccccc1` (stereo not given), for which the growth in experiment [1] is 117% (inactive) and 120% (inactive); in [2], 108% (inactive) and 94.4% (inactive); in experiment [3], 106% (inactive) and 109% (inactive); in experiment [4] it was 102% (inactive) and 95% (inactive); in [5], 105% (inactive) and 109% (inactive); in experiment [6], 106% (inactive) and 103% (inactive). The growth was 102% (inactive) and 104% (inactive) in [7]; 103% (inactive) and 97.2% (inactive) in experiment [8]; 106% (inactive) and 95.4% (inactive) in experiment [9]; 95.1% (inactive) and 94% (inactive) in experiment [10].
